In all, about 310,000 compounds went through this assay and about 14,000 (4.5%) showed an effect of 50% or more. Effects have a minus sign here. The entries come from a sample that favours strong results as a whole.
Target: human ether-à-go-go-related gene (hERG) potassium channel (human, UniProt Q12809)
Assay: primary screen, population patch clamp on CHO cells stably expressing hERG; higher = less effect of the substance
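Also: peak tail current of the secondary pulse compared with the same well before compound.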

Chain of human ether-à-go-go-related gene (hERG) potassium channel (Q12809 whole entry, looked up): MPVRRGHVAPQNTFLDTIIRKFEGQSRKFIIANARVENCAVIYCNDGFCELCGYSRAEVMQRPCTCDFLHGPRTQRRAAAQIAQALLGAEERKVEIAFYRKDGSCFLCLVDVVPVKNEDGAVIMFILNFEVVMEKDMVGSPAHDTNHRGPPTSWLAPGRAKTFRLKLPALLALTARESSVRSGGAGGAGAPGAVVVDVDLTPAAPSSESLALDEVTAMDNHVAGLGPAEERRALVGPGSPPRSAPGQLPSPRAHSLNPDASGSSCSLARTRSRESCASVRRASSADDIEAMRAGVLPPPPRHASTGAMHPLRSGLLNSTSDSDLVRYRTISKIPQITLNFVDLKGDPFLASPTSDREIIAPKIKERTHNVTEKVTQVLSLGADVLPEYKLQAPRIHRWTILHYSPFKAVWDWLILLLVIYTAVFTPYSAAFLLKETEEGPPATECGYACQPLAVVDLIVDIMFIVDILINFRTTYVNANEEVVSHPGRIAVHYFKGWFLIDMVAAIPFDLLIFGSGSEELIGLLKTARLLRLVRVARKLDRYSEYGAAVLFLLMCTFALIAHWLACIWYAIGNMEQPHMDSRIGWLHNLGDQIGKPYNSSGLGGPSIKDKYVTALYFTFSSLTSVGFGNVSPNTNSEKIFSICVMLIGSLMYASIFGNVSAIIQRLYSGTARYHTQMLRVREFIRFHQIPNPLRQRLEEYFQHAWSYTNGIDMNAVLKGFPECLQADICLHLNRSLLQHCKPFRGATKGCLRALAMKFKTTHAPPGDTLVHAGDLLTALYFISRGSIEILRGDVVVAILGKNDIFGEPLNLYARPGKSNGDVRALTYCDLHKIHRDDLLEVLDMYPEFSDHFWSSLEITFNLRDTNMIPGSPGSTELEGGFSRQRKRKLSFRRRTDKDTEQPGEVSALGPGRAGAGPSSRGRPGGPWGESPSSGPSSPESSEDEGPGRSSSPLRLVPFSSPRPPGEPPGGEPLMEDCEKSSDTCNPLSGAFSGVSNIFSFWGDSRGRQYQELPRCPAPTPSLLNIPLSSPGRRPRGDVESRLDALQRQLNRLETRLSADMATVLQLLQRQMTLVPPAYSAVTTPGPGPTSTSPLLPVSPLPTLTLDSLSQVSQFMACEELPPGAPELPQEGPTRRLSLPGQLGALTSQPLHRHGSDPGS

Row | SMILES | hERG current change (%, negative = inhibition) at 10uM [%]
1 | CCN(CC)C(=O)C1CCN(Cc2ccc(OCc3ccccc3)c(OC)c2)CC1.O=C(O)C(=O)O | -32
2 | O=C(CSc1nc(=O)n2ccccc2n1)N1CCCc2ccccc21 | -16.8
3 | CCC(=O)N1CCN(c2ccccc2NC(=O)COc2ccccc2Cl)CC1 | -42.2
4 | CC(C)NCCCOc1ccc(Cl)cc1Br.O=C(O)C(=O)O | -54.4
5 | CCN(CC)CCNC(=O)C(=O)Nc1ccc2c(c1)N(S(=O)(=O)c1cccs1)CCC2 | -78.2
6 | Cc1cc(N/N=C/c2ccccc2F)c2ccccc2n1 | 9.06
7 | Cc1ccc(S(=O)(=O)Nc2cccc(C(=O)NCC3(N4CCCCC4)CCCCC3)c2)cc1F | -82.6
8 | CC(C)NC(=O)CSc1nnc(COc2ccccc2Cl)o1 | 9.76
9 | CCOC(=O)c1[nH]c(C)c(C(=O)OCC(=O)N(C)C2CCS(=O)(=O)C2)c1C (stereo not shown) | 29
10 | COc1ccc(N(CC(=O)NCc2ccccc2OC)S(=O)(=O)c2ccccc2[N+](=O)[O-])c(OC)c1 | 3.17
11 | CCc1ccc(-c2csc3ncn(CC(=O)NCc4ccco4)c(=O)c23)cc1 | -4.39
12 | COC(=O)c1ccccc1NC(=O)NC1CCN(Cc2ccccc2)CC1 | -31.1
13 | O=C(Nc1ccc2c(c1)OCO2)C(c1ccc(Cl)cc1)N1CCN(C(=O)c2ccco2)CC1 (stereo not shown) | -40
14 | O=C(CCc1ccccc1Cl)Nc1ccc(S(=O)(=O)N2CCOCC2)cc1 | -4.49
15 | COc1ccc(N(CC(=O)NC2CCCCC2)C(=O)c2ccc(C)s2)c(OC)c1 | -18.1
16 | Cc1ccc(NC(=O)C2(NC(=O)c3cccc(N4C(=O)CSC4c4ccccc4)c3)CCCCC2)cc1 (stereo not shown) | 2.72
17 | Cc1nn(CC2CCCCC2)c(N)c1-c1ccccc1 | -12.2
18 | CCOc1cccc(OCCOCCN(C)C)c1.O=C(O)C(=O)O | 0.719
19 | O=c1c2cc(NC(=S)NCCN3CCCCCC3)ccc2nc2n1CCCCC2 | -1.38
20 | Cc1ccc(-c2noc(C3CCCN(C(=O)c4cccc([N+](=O)[O-])c4)C3)n2)o1 (stereo not shown) | -65
21 | CCN1CCN(Cc2ccc(NC(=O)c3cc(NC(=O)c4cc(C)on4)cc(OC)c3)cc2C(F)(F)F)CC1.O=C(O)C(F)(F)F | -28.7
22 | Cl.O=[N+]([O-])c1ccccc1/C=N/NC1=NCCCCC1 | -39.3
23 | CC(=O)N1CCN(CC(=O)Nc2ccccc2Sc2ccccc2)CC1 | -59.5

Row | SMILES | hERG current change (%, negative = inhibition) at 10uM [%]
24 | CC(=O)c1ccc(NC(=O)CSc2nnc(-c3ccco3)c(-c3ccco3)n2)cc1 | -33
25 | CCCCN1CCc2c(c3ccccc3n2Cc2ccccc2)C1 | -72.9
26 | N#Cc1ccccc1OCC(=O)OCC(=O)N1CCN(C(=O)c2ccco2)CC1 | 3.22
27 | Cc1csc(NC(=O)CSc2nnc(-c3ccncc3)n2C)n1 | -17.5
28 | COc1ccc(Cl)cc1NC(=O)CN(C)C(=O)c1cn(-c2ccccc2)nc1-c1cccnc1 | -59.9
29 | O=C(O)CCC(=O)NNC(=O)COc1cccc(Cl)c1 | 2.84
30 | CSc1ccccc1C(=O)NCCS(=O)(=O)N1CCN(c2ccc(F)cc2)CC1 | -67.6
31 | Cn1c(CCN2CCN(c3ccccn3)CC2)nc2cc(NC(=O)COc3ccc([N+](=O)[O-])cc3)ccc21 | -5.69
32 | O=C1C2CCCN2C(c2ccccc2F)N1c1cccc(Cl)c1 (stereo not shown) | 3.69
33 | COc1cc(C(c2nnnn2C(C)(C)C)N2CCN(c3nc4ccccc4s3)CC2)ccc1O (stereo not shown) | -28.1
34 | O=C(NNC(=S)NC(=O)c1ccccc1[N+](=O)[O-])c1ccccc1[N+](=O)[O-] | 15.1
35 | COc1ccc(CCN(C)CC(=O)Nc2c(C)cc(C)cc2C)cc1OC.Cl | 4.26
36 | Nc1ccc(C(=O)Oc2ccc([N+](=O)[O-])cc2)cc1 | 10.9
37 | CCOC(=O)Nc1ccc2c(c1)N(C(=O)CCN1CCN(C)CC1)c1ccccc1S2.Cl | -15.2
38 | c1ccc(-n2c(SCc3nc(-c4cccs4)no3)nnc2-c2ccco2)cc1 | -42.6
39 | CCCCC(CC)CNC(=O)c1cccs1 (stereo not shown) | 8.33
40 | Cc1ccc(-n2c(SCC(=O)NCc3ccco3)nnc2-c2cccnc2)c(C)c1 | -34.4
41 | CC(C)NC(=O)CCS(=O)(=O)c1ccc(Br)s1 | 16.1
42 | CCn1c(SCc2ccccc2)nc2ccccc2c1=O | 2.76
43 | N#Cc1ccc(-c2ccc(OCC(=O)NCC(=O)Nc3ccc(F)c(F)c3F)cc2)cc1 | -7.98
44 | C=C(C)c1cccc(C(C)(C)NC(=O)N2CCN(c3ccccc3OC)CC2)c1 | 4.28
45 | CCc1ccc(N(C(=O)c2csnn2)C(C(=O)NC(C)(C)C)c2cccnc2)cc1 (stereo not shown) | 4.59
46 | O=C(O)Cc1cccc2ccccc12 | 16.6

Row | SMILES | hERG current change (%, negative = inhibition) at 10uM [%]
47 | Cc1ccc(S(=O)(=O)NCC2CCC(C(=O)NCc3ccc4c(c3)OCO4)CC2)cc1 (stereo not shown) | -0.473
48 | CCOC(=O)N1CCN(C(=O)COc2cccc3c2CCN(Cc2ccccc2C)C3=O)CC1 | -40.7
49 | Cc1c(-c2ccccc2)oc2c(C(=O)N3CCN(c4ccc([N+](=O)[O-])cc4)CC3)cccc2c1=O | -75.4
50 | CN(Cc1ccccc1)S(=O)(=O)c1ccc(OCC(=O)Nc2cccc([N+](=O)[O-])c2)cc1 | -9.01
51 | Cc1cnc(CN(C)Cc2c(C(=O)N3CCc4ccccc4C3)nc3ccc(Cl)cn23)[nH]1 | -62.6
52 | CN(C)C(C(=O)NC1CCCCC1)c1ccc(Cl)cc1 (stereo not shown) | 4.27
53 | COc1cccc(C(=O)Nc2c(C)n[nH]c2C)c1 | -0.143
54 | CN1/C(=C\C=C(/C#N)C(=O)Nc2ccc(Cl)cc2)C(C)(C)c2ccccc21 | 13
55 | COc1ccccc1/C=C/CN1CCCC(CO)(CCc2ccccc2)C1 (stereo not shown) | -74.7
56 | CC(C)c1ccc(CN2CCC(C(=O)NCc3cccnc3)CC2)cc1.O=C(O)C(=O)O | -52.1
57 | Cc1noc(C)c1COC(=O)C1COc2ccccc2O1 (stereo not shown) | 15.2
58 | CCN(C(=O)CSc1nc2ccc([N+](=O)[O-])cc2s1)C1CCS(=O)(=O)C1 (stereo not shown) | -61.8
59 | Cc1cc(C)cc(N(CC(=O)N/N=C/c2ccncc2)S(=O)(=O)c2ccccc2)c1 | -76.9
60 | COc1ccc(C(=O)NCC(=O)OCc2ccc([N+](=O)[O-])cc2)cc1 | -58.3
61 | COc1ccc(N2CCN(c3ncnc4scc(-c5ccc(F)cc5)c34)CC2)cc1 | -0.492
62 | O=C1N(c2cccc(Cl)c2)C(c2cccnc2)N2CCCN12 (stereo not shown) | -4.39
63 | O=C(CN(CCc1ccccc1)C(=O)c1csnn1)NC1CCCC1 | -4.71
64 | CC(CN1CCOCC1)OC(=O)/C=C/c1ccccc1.Cl (stereo not shown) | 10.1
65 | O=C(CF)NC(Nc1cccc2cccnc12)C(Cl)(Cl)Cl (stereo not shown) | -5.95
66 | CCN(CC(=O)Nc1c(F)cccc1F)C(=O)c1cc(C)nc2ccccc12 | 9.3
67 | Cc1cccn2c(=O)c3cc(C(=O)NCc4ccco4)c(=N)n(C(C)C)c3nc12 | -77.6
68 | CNC(=O)c1c(NC(NC(=O)c2ccco2)C(=O)c2ccc(Cl)cc2)sc2c1CCCC2 (stereo not shown) | -20.3
69 | COc1ccc(N(C(=O)Cn2nnc3ccccc32)C(C(=O)NCc2ccco2)c2cccnc2)cc1 (stereo not shown) | 9.77

Row | SMILES | hERG current change (%, negative = inhibition) at 10uM [%]
70 | O=C(COC(=O)CCS(=O)(=O)c1ccccc1)Nc1cc(S(=O)(=O)N2CCCCC2)ccc1Cl | -4.61
71 | N#C/C=C(/N)N1CCN(c2ccc(Cl)c(Cl)c2)CC1 | -73.9
72 | O=C(NCCCN1CCCC1=O)c1nnc(Cc2c(F)cccc2Cl)o1 | 1.34
73 | Cn1c(O)c(C=NCCN2CCNCC2)c(=O)[nH]c1=O | 13.6
74 | CN(CC(O)CN)CC(O)CN1CCCCC1.Cl (stereo not shown) | 4.64
75 | COc1ccc(CCNC(=O)c2cc(-c3ccccn3)nc3c(Cl)cccc23)cc1OC | 10.5
76 | CC(Oc1ccc(Br)cc1)C(=O)Nc1cc(S(=O)(=O)N2CCOCC2)ccc1N1CCCC1 (stereo not shown) | -5.62
77 | Cc1cc(NS(=O)(=O)c2cccs2)no1 | -3.03
78 | COc1ccc(OC)c(C(=O)c2coc3ccc(O)c(CN(C)C)c23)c1.Cl | -12.7
79 | Cc1ccc(NC(=O)N/C=C/c2ccco2)cc1C | -1.57
80 | CCc1cc(=O)oc2c(C)c(OCC(=O)NCCCN3CCOCC3)ccc12 | -31.8
81 | Cc1cc(C)c(S(=O)(=O)N2CCCOC2CNC(=O)C(=O)NCc2cccs2)c(C)c1 (stereo not shown) | -8.31
82 | COc1cccc(CN2CC(C(=O)NCCCc3ccc(C)cc3)CCC2=O)c1 (stereo not shown) | -28.4
83 | C[C@H](NC(=O)OCc1ccccc1)C(=O)NNC(=O)[C@H](Cc1ccccc1)NC(=O)OC(C)(C)C | 31.2
84 | Cc1cc(Br)c(S(=O)(=O)NCCN2CCOCC2)cc1C | 7.8
85 | NC(=O)[C@@H]1CCCN1Cc1nc(Cc2ccccc2Cl)no1 | 14.5
86 | COc1ccc(NC(=S)N(CCO)Cc2cc3c(C)cc(C)cc3[nH]c2=O)cc1 | -48.8
87 | COc1cc(C(=O)N2CCN(c3ccccc3O)CC2)ccc1OCC(=O)N1CCOCC1 | 3.06
88 | COc1ccc(-n2cnnc2SCC(=O)NC2CCS(=O)(=O)C2)cc1 (stereo not shown) | 8.52
89 | CC(Oc1ccc2c(-c3ccccc3)cc(=O)oc2c1)C(=O)NCCCn1ccnc1 (stereo not shown) | -52.5
90 | Cc1ccn(CCC(=O)O)n1 | 26.6
91 | CCCc1nc(N2CCN(S(=O)(=O)c3ccc(Cl)cc3)CC2)c2c(C)c(C)sc2n1 | -17.1
